Compound activity as filed in PubChem BioAssay.
Pf growth 96h: inhibits malaria parasite growth, 96 h; P. falciparum luciferase reporter growth, 96 h; Potency, µM (doses to about 28.7 µM), inactives show at the highest dose activity change, negative = inhibition, most hits filed as inhibitors; actives 6.9% (n = 320,000); also: potency is read from the fitted curve at half-maximal effect; % is scaled to controls: 0 for no effect and ±100 for the full control effect
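Delayed-death screen, second-generation endpoint: infected erythrocytes, 2% hematocrit, 0.05% parasitemia final; 96 hours at 37 C, 5% CO2; luciferase detection reagent; luminescence decrease equals reduced growth.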
NS1 function inh: inhibitors of influenza NS1 protein function; Potency, µM (top dose mostly 46.1 µM), inactives show top-dose activity, positive = more growth; actives 0.4% (n = 270,000); calls by dose curve; also: potency is read from the fitted curve at half-maximal effect; actives are rising curves; nearly all actives have a fitted effect of over 50% in size
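Compounds were scored for reversing the slow growth caused by influenza A NS1 in S. cerevisiae, measured by optical density at 600 nm. Assay medium contained 2% galactose at pH 6.0; NS1-free yeast of the same strain were the positive control.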
Cycloheximide cs: counter-screen for Shiga toxin inhibitors: cycloheximide protein synthesis inhibition; cell reporter, cycloheximide protein synthesis inhibition counterscreen; max response, %; actives 12% (n = 300,000); in the data active = max response mostly above about 13%, no sharp cut-off; inactive = mostly below about 14%; also: read at 38.3 µM for the half of the compounds with a filed dose; 0% is about no effect
Sm TGR inh: blocks Schistosoma mansoni thioredoxin glutathione reductase; purified TGR, DTNB reduction, TNB absorbance 405 nm; AID 485364; actives 3% (n = 360,000); Q962Y6; Potency, µM (titrated, usually from 114 µM), for inactives: at the top dose activity change, negative = inhibition, hits mostly inhibitors; also: potency is read from the fitted curve at half-maximal effect; % is scaled to controls: 0 for no effect and ±100 for the full control effect; nearly all actives have a fitted effect of over 60% in size
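TGR 20 nM + NADPH 100 uM (dispensed conc.), cpd preinc 15 min RT; start with NADPH (500 uM addition) then DTNB (15 mM addition). Kinetic TNB absorbance, 405 nm filter. Four-parameter Hill fit across titration.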
Shiga inhibitor: inhibitors of Shiga toxin in Vero cells; inhibition, % at 38.7 µM; actives 9.2% (n = 290,000); AID 2315; Vero cells, Shiga toxin protein synthesis inhibition reporter; in the data active = inhibition mostly above about 28%, no sharp cut-off; inactive = mostly below about 43%; also: 0% is about no effect
Pf growth 48h: inhibits P. falciparum growth in the first generation, 48 h. P. falciparum luciferase growth in erythrocytes, 48 h. Potency, µM (doses to about 28.7 µM), for the others: at the highest dose activity change, negative = inhibition, actives largely listed as inhibitors. AID 504832. actives 5.9% (n = 310,000); also: potency is read from the fitted curve at half-maximal effect; % is scaled to controls: 0 for no effect and ±100 for the full control effect
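Luciferase-expressing parasites in RBCs, 2% Hct / 0.1% parasitemia final; RPMI 1640 + 0.5% Albumax; 37 C, 5% CO2, one generation; luminescence read-out, lower signal = inhibition.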
* hit, by the source's call; i = inactive; ? = inconclusive; · = not tested or not shown; [ ] = remark or other dose. This is a sample that favours compounds with a hit; in the whole collection about 21% have one here. Unless noted, calls follow the shape of the dose curve; as a rule, active = well fitted curve in the direction sought with a large enough effect; inconclusive = small, poorly fitted or top-dose-only effect, or another doubt; inactive = no such curve, though single readings can be large; an effect the other way counts as inactive or inconclusive.

SMILES | Pf growth 96h | NS1 function inh | Cycloheximide cs | Sm TGR inh | Shiga inhibitor | Pf growth 48h
CC(C)c1ccc2c(c1)C1(NN=C(c3ccccc3)S1)C(=O)N2 (centres undefined) | ? | -9% | 33* | -28% | 68* | 3.3µM*
Cc1cc(OCC(=O)Nc2cc(-c3nc4ccccc4[nH]3)ccc2C)ccc1Cl | · | · | · | -4% | · | ·
Cc1csc(SCC(=O)Nc2nc(-c3ccccc3)cs2)n1 | 77% | -60% | 13* | -3% | 27 | 38%
Cc1ccccc1NC(=O)c1c(NC(=O)C(C)Oc2cccc(Cl)c2)sc2c1CCCC2 (centres undefined) | · | · | · | -3% | · | ·
c1cc(CSc2ncnc3nc[nH]c23)ccn1 | · | -3% | · | · | · | ·
Cc1ccc(-n2nnc(-c3nc(-c4cccs4)no3)c2N)c(C)c1 | · | · | · | 7% | · | ·
Cc1nc2ccccc2c(=O)n1-c1ccc([N+](=O)[O-])cc1 | 15µM* | 8% | 42* | ? | 64* | -7%
O=C(Cc1ccccc1)NC1CC(=O)N(c2ccccc2)C1 (centres undefined) | · | · | · | -2% | · | ·
CCC(C)NC(=O)CSC1=Nc2ccccc2C2=NC(CC(=O)NCc3ccc(F)cc3)C(=O)N12 (centres undefined) | ? | 7% | -3 | 1% | -5 | 13µM*
Cc1cccc(-n2c(=O)c3c(c4cc(C)ccc4n3C)n(CC(=O)Nc3ccc(C)cc3C)c2=O)c1 | · | · | · | 26% | · | ·
Cc1c(C#N)sc(C(N)=O)c1C | 15%[5.75 µM] | · | -2 | 7% | -9 | 15%
Cn1c(N)c(S(=O)(=O)N2CCN(c3cccc(Cl)c3)CC2)c(=O)n(C)c1=O | 1% | -1% | -2 | 4% | -9 | -16%
Cn1cccc1/C=C1\SC(=Nc2ccccc2)NC1=O | 7.4µM* | -10% | 44* | -25% | 85* | 67%
C/C=C/C(=O)N1CC2(CC(c3cccc(NC(=O)/C(C)=C/C)c3)=NO2)C[C@H]1C(N)=O (some centres undefined) | 68% | -1% | -2 | -25% | -5 | 46%
Cc1cc(C)cc(Oc2coc3cc(O)ccc3c2=O)c1 | ? | -1% | 5 | 0% | · | 21%
C#CCOCCOCCOCCNc1nc(N2CCN(C(=O)Cn3cc(CCCN=C(N)N)nn3)CC2)nc(N2CCN(C(=O)[C@H](CCCCN)n3cc(CCCC)nn3)CC2)n1 | 12µM* | · | · | -9% | · | 12µM*
CN1N=C(C(C)(C)C)CSC1=Nc1ccccc1 | 15% | -3% | 16 | -12% | 36 | 0%
COc1ccc(-n2cccc2C=O)cc1 | -14% | -9% | -1 | 2% | 19 | 18%
Cc1ccc2c(c1)cc(CN(Cc1ccco1)C(=O)COc1ccccc1)c1nnnn12 | -20%[5.75 µM] | -12% | 26* | -16% | 65* | ?
Cc1ccc(CNC(=O)COC(=O)Cc2ccc(-c3ccccc3)cc2)cc1 | -11% | 2% | -1 | -1% | 14 | -8%
COc1cccc(OC)c1C(=O)Nc1nc2ccc([N+](=O)[O-])cc2s1 | -26% | 7% | 1 | 16% | -7 | ?
Cc1oc(-c2cccc(Cl)c2)nc1CN(C)C1CCOC1 (centres undefined) | -3% | -7% | -3 | -9% | -8 | -17%
Cc1cc(C)c2sc(NC(=O)c3ccc([N+](=O)[O-])o3)nc2c1 | ? | -31% | 1 | ? | 4 | ?
COc1ccc(C2(c3ccc(OC)cc3)NC(=O)N(CC(=O)N(C)C3CCC(C)CC3)C2=O)cc1 (centres undefined) | ? | · | · | 5% | · | 10µM*
c1ccc(-c2ccccc2OCCCCN2CCCCC2)cc1 | 18% | -9% | 0 | 5% | -7 | 10µM*
O=C(N/N=C/c1c[nH]c2ccccc12)c1cc(-c2ccc(-c3ccccc3)cc2)n[nH]1 | 192% | 24% | 35* | -19% | 54* | ?
Cc1cc(NC(=O)CSc2ccc3nnc(-c4cccc(F)c4)n3n2)no1 | ? | -1% | 11 | -1% | -9 | 1.9µM*
CCn1c(NCc2cc(Cl)ccc2O)nc2ccccc21 | 5.2µM* | ? | 6 | -4% | 2 | 7.4µM*
CC1=C(C(=O)Nc2ccccc2)C(c2ccc(Br)cc2)n2nc(CCCO)nc2N1 (centres undefined) | · | · | · | 1% | · | ·
Cc1ccc(C2=NN(C(=O)c3cccs3)C(c3ccccc3O)C2)cc1 (centres undefined) | 24% | 4% | 22* | · | 22 | ?
